Rtt109 HAT inh: blocks Candida albicans Rtt109/Vps75 acetyltransferase activity; Q5AAJ8; 330,000 tested, 0.16% active; inhibition, % at 34.9 µM; purified Rtt109/Vps75, ThioGlo CoA-SH fluorescence, 4 h;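 active = inhibition of at least 50% in every replicate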
Target sequence (Q5AAJ8 whole entry, looked up): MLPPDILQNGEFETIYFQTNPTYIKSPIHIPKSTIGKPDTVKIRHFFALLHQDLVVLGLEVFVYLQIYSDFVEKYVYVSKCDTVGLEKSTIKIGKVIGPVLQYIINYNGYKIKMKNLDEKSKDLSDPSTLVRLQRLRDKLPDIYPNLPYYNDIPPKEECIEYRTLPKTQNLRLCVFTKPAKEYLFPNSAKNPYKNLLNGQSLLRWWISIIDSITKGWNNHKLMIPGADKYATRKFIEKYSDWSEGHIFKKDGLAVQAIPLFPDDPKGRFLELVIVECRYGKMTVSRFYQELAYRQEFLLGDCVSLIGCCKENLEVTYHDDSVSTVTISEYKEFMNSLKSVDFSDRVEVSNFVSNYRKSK
Platelet DG rel: platelet dense granule release activity; 300,000 tested, 0.22% active; inhibition, %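 (compounds screened at 7.5 µM in platelet-rich plasma)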; human platelet-rich plasma, SFLLRN dense granule ATP release, luminescence;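 active = mean replicate score, as percent of positive control, at or above 50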
PHOSPHO1 inh: PHOSPHO1 (human) inhibition; recombinant PHOSPHO1, absorbance phosphatase assay; Q8TCT1; 290,000 tested, 1.1% active; inhibition, % at 13.3 µM; in the data active = inhibition above about 60%
Target sequence (Q8TCT1 whole entry, looked up): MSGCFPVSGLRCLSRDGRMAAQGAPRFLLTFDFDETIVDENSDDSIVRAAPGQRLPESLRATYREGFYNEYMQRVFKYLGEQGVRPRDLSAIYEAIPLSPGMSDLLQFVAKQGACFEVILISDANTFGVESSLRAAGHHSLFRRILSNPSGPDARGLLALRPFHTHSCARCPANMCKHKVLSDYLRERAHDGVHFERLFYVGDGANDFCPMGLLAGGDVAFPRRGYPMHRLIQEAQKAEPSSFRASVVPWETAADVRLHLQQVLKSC
SKKanGAS inh: blocks kanamycin growth of S. pyogenes SKKanGAS strain; BacTiter-Glo, 6 h; inhibition, % at 7.5 µM; 300,000 tested, 1.3% active;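 active = mean replicate score, as percent of positive control median, at least 50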;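 also: strain carries kanamycin resistance gene driven by streptokinase promoter and grows in 40 µg/ml kanamycin; loss of luminescence reflects streptokinase promoter inhibition or plain growth inhibition; 0% = median of DMSO wells and 100% = positive control at its reference dose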
TPT1 inh: inhibitors of Candida albicans tRNA 2'-phosphotransferase TPT1; recombinant caTPT1, FP RNA substrate dephosphorylation; inhibition, % at 5 µM; 300,000 tested, 0.81% active;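 active = inhibition above the mean of all tested compounds plus 3 SD, set per screening campaign, cut at about 24% in these data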;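 also: plate controls were DMSO alone for no effect and ferristatin control at 100 nM for full effect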
WT yeast gro inh: growth inhibition of WT yeast, mitochondrial fusion screen; 190,000 tested, 2.1% active; inhibition, % at 10 µM; AID 1362; mitochondrial fusion phenotypic screen, WT strain; in the data active = inhibition above about 58%; tested in S. cerevisiae
Numbers without * were called inactive. Hits are enriched below; roughly 3.9% of the tested compounds scored in any of these assays.

COc1ccc(NC(=O)c2ccc(OC)c(S(=O)(=O)N3CCCCC3C)c2)cn1 (centres undefined) was read as Rtt109 HAT inh 2.
For CCOc1ccc(/C=N/Nc2cc(C)nc(N3CCOCC3)n2)cc1 the results were Rtt109 HAT inh 4, Platelet DG rel -32, PHOSPHO1 inh 11, SKKanGAS inh -7 and TPT1 inh -3.
For Cc1ccc(-c2cc(-c3ccccc3)nc(N(C)N)n2)cc1 the results were Rtt109 HAT inh 3, Platelet DG rel -2, PHOSPHO1 inh 25, SKKanGAS inh 68* and TPT1 inh 0.
`C(=N\n1cnnc1)/c1ccc(N2CCOCC2)cc1` gave Rtt109 HAT inh 1, Platelet DG rel 4, PHOSPHO1 inh -8, SKKanGAS inh 1, TPT1 inh -1 and WT yeast gro inh 3.
Screening O=C(Nc1ccc(Br)c(C(F)(F)F)c1)c1ccccc1 returned Rtt109 HAT inh -1, Platelet DG rel 4, PHOSPHO1 inh -7, SKKanGAS inh 21, TPT1 inh -7 and WT yeast gro inh 66*.
CN(CC(=O)N1CCN(Cc2ccccc2)CC1)C(=O)Cc1ccc(Cl)c(Cl)c1 was read as Rtt109 HAT inh 0.
`Cc1ccc(C)c(N2CCN(C(=O)CCn3c(=S)[nH]c4cc5c(cc4c3=O)OCO5)CC2)c1` gave Rtt109 HAT inh -2, Platelet DG rel 0, PHOSPHO1 inh 70*, SKKanGAS inh 29, TPT1 inh 0 and WT yeast gro inh 23.
`Cc1cnc(C(=O)N2CCN(S(=O)(=O)c3ccc(F)c(F)c3F)CC2)cn1` gave Rtt109 HAT inh -8.
Screening CCOC(=O)/C(C#N)=C/c1cccc([N+](=O)[O-])c1 returned Rtt109 HAT inh -6, Platelet DG rel 5, PHOSPHO1 inh 64*, SKKanGAS inh 0 and TPT1 inh -2.
`O=c1c2cc(Cl)ccc2nc(-c2ccc([N+](=O)[O-])cc2)n1O` gave Rtt109 HAT inh -2, Platelet DG rel -3, PHOSPHO1 inh 30, SKKanGAS inh 5, TPT1 inh -4 and WT yeast gro inh 19.
`Brc1cc2c(cc1Br)OCCOCCOCCOCCO2` gave Rtt109 HAT inh 0, Platelet DG rel -2, PHOSPHO1 inh 30, SKKanGAS inh -8, TPT1 inh -4 and WT yeast gro inh -14.
`COc1cc(SC)ccc1C(=O)NNC(=O)c1cc(C)oc1C` gave Rtt109 HAT inh -7, Platelet DG rel 58*, SKKanGAS inh 45 and TPT1 inh -3.
For C[C@H](CO)N1C[C@H](C)[C@@H](CN(C)CC2CCCCC2)Oc2c(NS(=O)(=O)c3ccc(F)cc3)cccc2C1=O the results were Rtt109 HAT inh -4.
Screening CCOc1ccc2nc(N3CCC(C(=O)NC4CCCCC4)CC3)sc2c1 returned Rtt109 HAT inh 0, Platelet DG rel -10, PHOSPHO1 inh 65*, SKKanGAS inh 0 and TPT1 inh -2.
CCCCN(C(=O)c1cccc(S(=O)(=O)N(CC)c2ccccc2)c1)c1c(N)n(CCCC)c(=O)[nH]c1=O was read as Rtt109 HAT inh 5.
Cc1[nH][nH]c(=O)c1C(c1c(C)[nH][nH]c1=O)c1cn(Cc2ccccc2Cl)c2ccccc12 was read as Rtt109 HAT inh -8, Platelet DG rel 0, PHOSPHO1 inh 3, SKKanGAS inh 30 and WT yeast gro inh 63*.
CCCN(CC(=O)Nc1cccc(S(N)(=O)=O)c1)CC(=O)Nc1ccc(F)c(F)c1F was read as Rtt109 HAT inh -5, Platelet DG rel -2, PHOSPHO1 inh -7, SKKanGAS inh 2 and TPT1 inh -2.
`O=C(NCCCN1CCOCC1)c1ccccc1-c1ccccc1` gave Rtt109 HAT inh -2, Platelet DG rel -1, PHOSPHO1 inh -8, SKKanGAS inh -2, TPT1 inh -3 and WT yeast gro inh 74*.
`CN(Cc1ccccc1F)C(=O)CN1C(=O)NC2(CCc3ccccc32)C1=O` (centres undefined) gave Rtt109 HAT inh -6.
For Cn1ncc([N+](=O)[O-])c1C(=O)NC1CCCCC1 the results were Rtt109 HAT inh 16, Platelet DG rel -2, PHOSPHO1 inh 34, SKKanGAS inh 9 and TPT1 inh -1.
`O=C(c1cnn2c(C(F)(F)F)cc(-c3ccc4c(c3)OCO4)nc12)N1CCCCC1` gave Rtt109 HAT inh 7, Platelet DG rel 5, PHOSPHO1 inh -3, SKKanGAS inh 3, TPT1 inh -1 and WT yeast gro inh 0.
COc1cc(/C=C(/C#N)c2nc3ccccc3[nH]2)ccc1OC(=O)c1ccco1 was read as Rtt109 HAT inh -5, Platelet DG rel 16, PHOSPHO1 inh -22, SKKanGAS inh 15, TPT1 inh 4 and WT yeast gro inh 28.
`O=c1cc(CSc2nnc(-c3cccs3)n2Cc2ccccc2)nc2sc3ccccc3n12` gave Rtt109 HAT inh -1, Platelet DG rel -8, PHOSPHO1 inh 69*, SKKanGAS inh 5, TPT1 inh 2 and WT yeast gro inh 20.
`Cc1cccc(NC(=O)c2ccc(Cn3cc(C(F)(F)F)ccc3=O)cc2)c1` gave Rtt109 HAT inh 20, Platelet DG rel 3, PHOSPHO1 inh 65*, SKKanGAS inh -4, TPT1 inh -1 and WT yeast gro inh -10.
For CN(Cc1ccc(F)cc1)C(=O)COc1ccccc1-c1ccccc1 the results were Rtt109 HAT inh -2, Platelet DG rel -3, PHOSPHO1 inh -16, SKKanGAS inh 12, TPT1 inh 3 and WT yeast gro inh 64*.
For OC[C@@H]1[C@@H](c2ccc(F)cc2)C(c2ccccc2)=NN1c1ccccc1 the results were Rtt109 HAT inh -7.
Screening CCOC(=O)c1ccc(N=c2scc(C)n2CC)cc1 returned Rtt109 HAT inh -5, Platelet DG rel -7, PHOSPHO1 inh 37, SKKanGAS inh -11, TPT1 inh -1 and WT yeast gro inh 23.
Screening Nc1ccc(CSc2ccccc2)cc1 returned Rtt109 HAT inh 0.
Screening O=C(N/N=C/c1cccc([N+](=O)[O-])c1)c1ccc(Br)cc1 returned Rtt109 HAT inh -6, Platelet DG rel -3, PHOSPHO1 inh 65*, SKKanGAS inh -1, TPT1 inh 0 and WT yeast gro inh 0.
`COc1ccc(-c2noc(CSc3nnc(Cc4ccccc4)n3-c3ccc(Cl)cc3)n2)cc1` gave Rtt109 HAT inh 9, Platelet DG rel 11, PHOSPHO1 inh 11, SKKanGAS inh 30, TPT1 inh 1 and WT yeast gro inh 60*.
`COc1ccc2nc(Nc3nc4cc5c(cc4s3)OCO5)sc2c1` gave Rtt109 HAT inh -8, Platelet DG rel 2, PHOSPHO1 inh -2, SKKanGAS inh 84*, TPT1 inh -2 and WT yeast gro inh 17.
C=CCSc1nsc(NC(=O)Nc2ccc(F)cc2)n1 was read as Rtt109 HAT inh 0, Platelet DG rel -2, PHOSPHO1 inh 25, SKKanGAS inh 75* and TPT1 inh 3.

Compound activity as filed in PubChem.
